# Experimental data published in ChEMBL document CHEMBL4296182, “CO-ADD screening of NIH NCI Diversity Set V”.
# Results with a measured potency or affinity are listed apart.
# System: Klebsiella pneumoniae
# Settings: Concentration 20 uM; ASSAY_TEST Inhibition of Bacterial Growth; detection method Absorption (OD600); MEDIA CAMHB; plate type 384well; NBS; CORNING #3640; time 18 hr
row,Compound,Inhibition [%]
1,CN(C)c1ccc2c(c1)Sc1cc(N(C)C)ccc1N2C(=O)c1ccccc1,25.07
2,O=C(CC1(O)CCCCC1)OC1CCCC1,-7.74
3,COc1cc2c(cc1OC)C(/C=C/c1ccco1)=NCC2.O=S(=O)(O)O,11.02
4,Nc1c(Cl)ncnc1NCCO,8.13
5,O=[N+]([O-])c1c(N2CCN(CCO)CC2)nc2ccccn12,3.38
6,O=S1(=O)CSCS(=O)(=O)C1,0.72
7,O=c1[nH]c2c(cnn2-c2ccc(Cl)cc2)c(=O)n1-c1cccc(Cl)c1,28.41
8,CC(C)n1cnc2c(S)ncnc21,11.21
9,O=[N+]([O-])c1ccc(/C=C\c2ccncc2)cc1,16.94
10,c1ccc(-c2nc[nH]c2-c2ccccc2)cc1,6.07
11,O=C(Nc1cccc([N+](=O)[O-])c1)c1cc2ccccc2cc1O,3.58
12,CC(C)NCC1CCc2cc(CO)c([N+](=O)[O-])cc2N1 (centres undefined) [OXAMNIQUINE],3.1
13,COc1ccc2c(=O)cc(-c3cccnc3)oc2c1OC,26.45
14,COc1ccc(NC2=CC(=S)NC(C)(C)C2)cc1,4.99
15,C=CCNC(=O)C1COc2ccccc2O1 (centres undefined),7.35
16,NC(=O)c1ccccc1OCC(=O)Nc1ccc(Cl)c(Cl)c1,9.46
17,CCCCCCCCCCC(C(=O)O)C1(C(=O)O)CCC(=O)O1 (centres undefined),3.55
18,CCCN(CCC)CC(=O)N1CC(=O)Nc2ccccc21,8.75
19,CC(=O)Nc1ccc(S(=O)(=O)N=S(C)C)cc1,15.05
20,CCN(CC)CCNC(=O)C(Cl)=C1C(Cl)=C(Cl)C(Cl)=C1Cl,29.33

row,Compound,Inhibition [%]
1,Nc1ccc(/N=N/c2ccc(O)cc2)c(N)n1,0.93
2,COC(=O)C1(C)Cc2cc(OC(C)=O)c(OC(C)=O)cc2N1 (centres undefined),5.52
3,O=C(OCC(O)COC(=O)c1cccnc1)c1cccnc1,3.04
4,Sc1cnnc2ccccc12,9.37
5,O=C(OCC1CCC=CO1)C1CCC=CO1 (centres undefined),7.72
6,O=C(O)c1ccc(N2CCCCC2)cc1O,12.65
7,CN1C=C/C(=C/[N+](=O)[O-])N(C)C1=O,0.88
8,CC1CC=C(O)C12OCC(C)(C)CO2 (centres undefined),14.38
9,Cn1ncc2c(Nc3ccc(O)cc3)nc(Cl)nc21,11.85
10,CC(C)C(=O)Nc1cccnc1,6.6
11,Br.CN(C)c1n/c(=N/Cc2ccco2)ss1,27.1
12,CCC1(C(=O)OC)CCc2c(cc(OC)c3ccccc23)C1=O (centres undefined),8.69
13,Nc1n[nH]c(Nc2ccccc2)n1,2.99
14,Oc1ncnc(CN2CCCCC2)c1O,2.35
15,CC1CCC(C(C)C)C(NC(=O)c2ccncc2)C1 (centres undefined),10.65
16,Oc1cc(-c2ccc(Cl)cc2)nc2ccccc12,16.07
17,CC(=O)O.N=c1ccn2c(n1)OC1C(O)C(CO)OC12 (centres undefined),17.17
18,CCOC(=O)C(C)c1c(C(=O)c2ccc(C)nc2)c2ccccc2n1C (centres undefined),16.34
19,O=C(Nc1cccc(-c2ccccc2)c1)N1CCN(C(=O)Nc2cccc(-c3ccccc3)c2)CC1,6.58
